Data: PubChem BioAssay (NCI)
This is part of a sample that, as a whole, favours compounds with a hit. Of some 83,000 tested, about 20% had one in any assay.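 Treatment: one concentration, 48 hours, 96-well format. Scoring: percent growth, with anything below 10 considered active.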 Unmarked numbers belong to inactive results. Activity calls are given as the source filed them.

The compounds below were run on CCRF-CEM leukemia (assay: NCI-60 one-dose screen, 48 h (100 = growth as untreated, 0 = no growth, -100 = all killed)). Details: 10 µM.
Experimental: Growth inhibition of the CCRF-CEM human tumor cell line is measured as a screen for anti-cancer activity. Cells are grown in 96 well plates and exposed to the test compound for 48 hours. Compounds are tested at a single concentration, which is 10^-5 M for most compounds. The reported endpoint is percent growth (GI% or GIPRCNT), where numbers from 0 - 100% represent growth inhibition, and numbers from -100% - 0 represent cell death. For example, a value of 40 represents 60% growth inhibition. A value of 0 means no net growth occurred over the course of the experiment. A value of -40 indicates 40% of cells at the beginning of the experiment died by the end of the experiment. A value of -100 means all cells are dead at the end of the experiment.
NCI-60 Human Tumor Cell Lines Screen was performed using the standard one-dose NCI protocol, which is described in more detail at https://dtp.cancer.gov/discovery_development/nci-60/default.htm.
Compounds with GIPRCNT values below 10 were considered active. Activity score was based on GIPRCNT using the following formula: […]
Score is 0 for GIPRCNT values of 100 or above, 50 for GIPRCNT values of 0, and 100 for GIPRCNT values of -100.

| SMILES | growth |
| --- | --- |
| CC(=O)C1N=NCC1c1ccccc1 (stereo not given) | 104% |
| O=C(NCCCNS(=O)(=O)c1ccc(Cl)cc1)Nc1ccc(-n2cc(-c3ccncc3)c(-c3ccc(Cl)c(O)c3)n2)cc1 | 23.5% |
| CC[C@@H]1NC(=O)[C@H]([C@H](O)[C@H](C)C/C=C/c2ccc(CN3C(=O)CCCC3=O)cc2)N(C)C(=O)[C@H](C(C)C)N(C)C(=O)[C@H](CC(C)C)N(C)C(=O)[C@H](CC(C)C)N(C)C(=O)[C@@H](C)NC(=O)[C@H](C)NC(=O)[C@H](CC(C)C)N(C)C(=O)[C@H](C(C)C)NC(=O)[C@H](CC(C)C)N(C)C(=O)CN(C)C1=O | 11.6% |
| CCOC(=O)c1cc(C(=O)c2ccc(OC)c(OC)c2)n2ccncc12 | 101% |
| COc1ccc(-c2nn(-c3cccc(Cl)c3)cc2-c2c(C#N)c(=O)n3[nH]c(-c4ccc(C)cc4)nc3c2C#N)cc1 | 31.4% |
| O=C1c2ccccc2C(=O)c2c1ccc(C(Br)Br)c2[N+](=O)[O-] | -43.4% (active) |
| COc1cc(-c2nn(-c3cccc(NC(=O)CCN4CCN(Cc5ccccc5)CC4)c3)cc2-c2ccncc2)ccc1Cl | 4.24% (active) |
| COc1ccc(/C=C2\CCCC3C2=Nc2ccccc2NC3c2ccc(OC)cc2)cc1 (stereo not given) | 80.4% |
| COc1ccc2c(c1)C(=O)/C(=C/c1ccc([N+](=O)[O-])o1)O2 | 3.49% (active) |
| O=C(CNc1nnc(-c2cccnc2SCc2ccccc2)s1)Nc1nc(Cl)cc(Cl)n1 | 102% |
| COC(=O)c1c[nH]c2cc(OC(C)C)c(OC(C)C)cc2c1=O | 80.9% |
| Cc1c2cnccc2c(C)c2c1oc1ccccc12 | 62.8% |
| CCOC(=O)CC(S(=O)(=O)c1ccccc1)S(=O)(=O)c1ccccc1 | 62.7% |
| COc1cc(/C=C/c2cc(/C=C/c3ccc(O)c(OC)c3)nc(N)n2)ccc1O | 1.68% (active) |
| NC(N)=N/N=C(\c1ccccc1)C(O)c1ccccc1 (stereo not given) | 92.7% |
| CN(C)CCCOc1ccc(OCCCN(C)C)c2c1C(=O)c1ccccc1C2=O | 2.78% (active) |
| NS(=O)(=O)Oc1ccc(NC(=O)C2CCCCCC2)cc1 | 89.4% |
| COc1cc2cc(Oc3ccc(NC(=O)c4ccc(Cl)c(C(F)(F)F)c4)cc3)c(C)nc2cc1OC | 19.9% |
| COC(=O)CC[C@@H](C)[C@H]1CC[C@H]2[C@@H]3CC[C@@H]4C[C@H](O)CC[C@]4(C)[C@H]3C[C@H](O)[C@]12C | 86.3% |
| COc1cc(C2C(C#N)=C(N)Oc3cc(O)ccc32)cc(OC)c1OC (stereo not given) | 8.88% (active) |

| SMILES | growth |
| --- | --- |
| CC(CN(C)C)Oc1ccccc1NC1=C(Cl)C(=O)C(Nc2ccccc2OC(C)CN(C)C)=C(Cl)C1=O (stereo not given) | -1.98% (active) |
| NS(=O)(=O)c1ccc(N2N=C(c3ccccc3)CCC2=O)cc1 | 108% |
| COc1ccc(Cl)cc1Nc1nc(C(F)(F)F)ccc1C(=O)N/N=C/c1cc(OC)c(OC)c(OC)c1 | 9.22% (active) |
| COc1cc(C)ccc1Oc1nc(Nc2ccc(N3CCOCC3)cc2)ncc1NC(=O)Nc1cc(C(F)(F)F)cc(C(F)(F)F)c1 | 41.9% |
| COc1cc(-c2ccc(N=Nc3ccc4c(S(=O)(=O)O)ccc(N)c4c3O)c(OC)c2)ccc1N=Nc1ccc2c(S(=O)(=O)O)ccc(N)c2c1O | 105% |
| O=S(=O)(O)c1cccc(Nc2ccc3ccccc3c2)c1 | 95.6% |
| COc1ccc(/C(C#N)=C/c2ccccc2OC)cc1 | 16.2% |
| NC(N)=N/N=C(\N=Nc1ccccc1)c1ccc(Cl)cc1 | -4.7% (active) |
| CC[N+](CC)=c1ccc2nc3c(cc(NCc4ccccc4)c4ccccc43)oc-2c1 | 19% |
| CCOC(=O)Cn1c(=O)c2sc3ncccc3c2n2nnc(-c3ccccc3)c12 | 86.3% |
| COc1cc(C(=O)n2nc(-c3cc(OC)c(OC)c(OC)c3)nc2N)cc(OC)c1OC | 96.7% |
| CC(=O)C1CCC2C3CC=C4CC(SC(=N)N)CCC4(C)C3CCC12C (stereo not given) | 6.89% (active) |
| CCCN1CN2C(=O)N3CN(CCC)CN4C(=S)N(C1)C2C34 (stereo not given) | 94.9% |
| Cc1cc(SCc2ccccc2)nc(N)n1 | 88.1% |
| c1ccc(/C(=N\Nc2ccc3ccccc3n2)c2ccccn2)cc1 | -39% (active) |
| Cc1c(Cl)cccc1NC(=O)CN1CCOCC1 | 97.2% |
| COc1ccc(C2CC(c3cc(OC)c(OC)c(OC)c3)=NN2)cc1 (stereo not given) | 57.3% |
| COc1ccc(/C=C2/SC(=S)NC2=O)c(OC)c1OC | 76.8% |
| CNS(=O)(=O)Oc1ccc(-c2ccc3occc3c2)cc1 | 87.7% |
| COc1cc2cc(Oc3ccc(NC(=O)c4cc(C(F)(F)F)cc(C(F)(F)F)c4)cc3)c(C)nc2cc1OC | 33.7% |
